VACV Venus inh = vaccinia inhibition (Venus reporter); Vaccinia virus Venus reporter expression, fluorescence; Potency, µM (highest dose often 36.5 µM), actives largely listed as inhibitors; 330,000 tested, 0.46% active; calls by dose curve; tested in A549 cells; further: nearly all actives have a fitted effect of over 30% in size
LASV entry inh = blocks Lassa virus binding to or entry into cells | Lassa virus pseudotype entry inhibition, cell reporter | Potency, µM (top dose mostly 37.9 µM), most hits filed as inhibitors | 300,000 tested, 1.2% active; calls by dose curve; tested in HEK293 cells; further: nearly all actives have a fitted effect of over 50% in size
Vaccinia mCherry = vaccinia inhibition (mCherry reporter). Vaccinia virus mCherry reporter infection, fluorescence. Potency, µM (highest dose often 36.5 µM), actives largely listed as inhibitors. 310,000 tested, 0.63% active; calls by dose curve; tested in A549 cells; further: nearly all actives have a fitted effect of over 35% in size
MARV entry inh = blocks Marburg virus binding to or entry into cells | Marburg virus pseudotyped entry inhibition, cell reporter | Potency, µM (highest dose often 37.8 µM), hits mostly inhibitors | 300,000 tested, 1.8% active | AID 540276; calls by dose curve; tested in HEK293 cells
Hits are given with their value; i = inactive; ? = inconclusive; nt = no result given. Hits are enriched below; roughly 2.5% of the tested compounds scored in any of these assays.

SMILES	VACV Venus inh	LASV entry inh	Vaccinia mCherry	MARV entry inh
Cc1ccccc1Nc1nnc(SCC2CCCCO2)s1 (stereo not drawn)	i	?	i	?
Cc1cnc(-n2ncc(C(=O)N(C)C3CCOC3)c2-c2cccs2)nc1-c1ccc(F)cc1 (stereo not drawn)	i	nt	i	nt
Cc1nn(Cc2ccccc2)c(C)c1C(=O)OCC(=O)c1cc(C)n(CC(F)(F)F)c1C	?	1.8µM	?	?
COc1ccc(/C=N/OCC(=O)NC(c2ccccc2)c2ccccc2)c(OC)c1	i	2.2µM	i	?
CC(C)(C)NC(=O)C(c1c[nH]c2ccccc12)N(C(=O)Cn1nnc(-c2ccc(F)cc2)n1)c1cccc(O)c1 (stereo not drawn)	?	?	?	11.2µM
COc1cc(/C=N\Nc2nc3ccccc3[nH]2)cc(OC)c1OC	i	i	i	12.6µM
CCc1ccc2[nH]c(=O)c(CN(Cc3ccc(OC)cc3)Cc3nnnn3CCOC)cc2c1	i	?	nt	14µM
O=C(N/N=C/c1cn(CCOc2ccccc2)c2ccccc12)c1ccncc1	i	?	i	i
CC(C)=NNc1nc2sc3c(c2c(=O)[nH]1)CC(C)(C)OC3	i	7.08µM	i	i
Fc1ccc(-c2nc3n(n2)Cc2ccccc2-3)cc1	i	13µM	nt	?
COc1ccccc1N(C)S(=O)(=O)c1ccc(C(=O)N(C)Cc2ccc(OC(F)F)cc2)cc1	?	?	i	11µM

Assay outcomes deposited in PubChem BioAssay by National Center for Advancing Translational Sciences (NCATS).
